Calls of active or inactive are those of the source. How the source made its calls: active means hit-call score of the fitted dose curve at least 0.9, where 1 is the maximum; inactive means score below 0.9.

The nature of assay [1]: ATG_E_Box_CIS: Attagene CIS-FACTORIAL HepG2 Assay for human Enhancer Box (E-box) (AID 2282936). The note with it: HepG2 E-box cis-reporter transcription, actives raise or lower the signal. Put shortly: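 Transiently transfected HepG2, endogenous TF-driven reporters, 24 h dosing. Readout: RT-PCR plus capillary electrophoresis of fluorescent reporter fragments. Gain or loss of signal fitted bidirectionally against DMSO baseline.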

Assay [2] is described as follows: ATG_M_61_CIS: Attagene CIS-FACTORIAL HepG2 Assay for M61 Transcription Factor (Internal Marker) (AID 2282937). The note with it: HepG2 Attagene CIS-FACTORIAL M61 internal marker reporter; actives raise or lower the signal. In short, it runs like this: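 Transfect HepG2 with MRTUs; dose 24 h; isolate RNA; reverse-transcribe with DNase I treatment; PCR-amplify, FAM-label and cut with HpaI for 2 h at 37 C; resolve by CE. Bidirectional fitting against DMSO.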

Assay [3] is described as follows: ATG_EGR_CIS: Attagene CIS-FACTORIAL HepG2 Assay for human Early Growth Response 1 (EGR1) (AID 2282938). The note with it: HepG2 Attagene CIS-FACTORIAL EGR reporter mRNA; actives raise or lower the signal. Put shortly:
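After a 24 h treatment of transiently transfected HepG2 cells, total RNA was reverse-transcribed and reporter sequences PCR-amplified, labelled and run on capillary electrophoresis. Reporters sit under cis-regulatory promoters sensing endogenous factors.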

Assay [4] is described as follows: ATG_M_19_CIS: Attagene CIS-FACTORIAL HepG2 Assay for M19 Transcription Factor (Internal Marker) (AID 2282939). The note with it: HepG2 Attagene CIS-FACTORIAL M19 internal marker reporter; actives raise or lower the signal. Put shortly:
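Transfect HepG2 with MRTU reporter library → dose chemical, 24 h → isolate total RNA, reverse-transcribe with oligo(dT) → PCR, 6-FAM label, HpaI cut (2 h, 37 C) → capillary electrophoresis. Bidirectional fit vs DMSO.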

A short description of assay [5]: ATG_Ets_CIS: Attagene CIS-FACTORIAL HepG2 Assay for human Erythroblast Transformation Specific (ETS) (AID 2282941). The note with it: HepG2 ETS cis-reporter transcription, actives raise or lower the signal. Put shortly: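 Cis-regulated reporter mRNA induction in HepG2 (transient transfection), 24 h exposure, RT-PCR plus capillary electrophoresis detection; DMSO serves as negative control and baseline.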

Assay [6] concerns the target Hepatocyte nuclear factor 3-beta (Homo sapiens) (UniProt Q9Y261). Description: ATG_FoxA2_CIS: Attagene CIS-FACTORIAL HepG2 Assay for human Forkhead box A2 (FOXA2) (AID 2282942). To be noted: HepG2 cis-reporter transcription factor activity, 24 h; actives raise or lower the signal. In short, it runs like this: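 24 h dosing of HepG2 bearing cis-reporter constructs; mRNA readout by RT-PCR/CE fluorescence; bidirectional fit, DMSO baseline.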

Assay [7] is described as follows: ATG_GATA_CIS: Attagene CIS-FACTORIAL HepG2 Assay for human GATA Binding Protein (AID 2282944). To be noted: HepG2 GATA cis-element reporter, Attagene multiplex mRNA; actives raise or lower the signal. Put shortly:
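Transient MRTU transfection, HepG2, 24 h compound exposure. Total RNA → oligo(dT) RT → PCR → 6-FAM primer extension → HpaI cut → CE. Bidirectional fit vs DMSO.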

Assay [8] in a line: ATG_GLI_CIS: Attagene CIS-FACTORIAL HepG2 Assay for human Zinc Finger Protein GLI1 (AID 2282945). To be noted: HepG2, Attagene cis-factorial reporter mRNA, GLI element; actives raise or lower the signal. In short, it runs like this: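 Transiently transfected HepG2 cells report endogenous transcription factor activity via cis-element-driven reporter units. After 24 h compound exposure, reporter mRNA was measured by RT-PCR with capillary electrophoresis; bidirectional fitting against DMSO baseline.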

Assay [9] in a line: ATG_FoxO_CIS: Attagene CIS-FACTORIAL HepG2 Assay for human Forkhead box O (FoxO) (AID 2282943). The note with it: HepG2 Attagene cis-reporter, FoxO element, mRNA; actives raise or lower the signal. In short, it runs like this:
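Transfected HepG2 reporter cells exposed to test chemical for 24 h; reporter RNA measured by reverse transcription, PCR and fluorescent capillary electrophoresis; curves fitted for increases and decreases against DMSO.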

Hepatocyte nuclear factor 3-beta (Homo sapiens), sequence (Q9Y261 whole entry, looked up): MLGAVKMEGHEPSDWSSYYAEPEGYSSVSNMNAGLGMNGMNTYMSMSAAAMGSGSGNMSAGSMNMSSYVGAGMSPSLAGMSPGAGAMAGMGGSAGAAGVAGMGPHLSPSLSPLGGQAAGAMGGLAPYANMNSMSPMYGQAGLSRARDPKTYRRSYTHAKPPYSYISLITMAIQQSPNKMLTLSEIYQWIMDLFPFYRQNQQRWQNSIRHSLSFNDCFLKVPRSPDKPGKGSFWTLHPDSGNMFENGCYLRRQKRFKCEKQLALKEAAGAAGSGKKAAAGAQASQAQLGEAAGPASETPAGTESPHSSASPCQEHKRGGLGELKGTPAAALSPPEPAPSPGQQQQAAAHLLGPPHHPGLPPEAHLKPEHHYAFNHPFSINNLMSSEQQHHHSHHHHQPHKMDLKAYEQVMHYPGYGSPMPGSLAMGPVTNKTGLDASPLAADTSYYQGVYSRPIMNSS

Regarding `CCCCCCCC(=O)OCC(O)CO` (configuration not stated), the result in [1], in [2], in assay [3], in [4], in assay [5] and in assay [6] was inactive. In addition, the result in [7] and in [8] was inactive.
Regarding `C=CCOC(=O)CCCCCC`, the result in assay [1], in [2], in assay [3], in [4], in assay [5] and in [6] was inactive. Besides, the compound was called inactive in assay [7].
As a reminder, the AC50 is the concentration at which the activity in the assay is half-maximal. Turning to `CCCCCCCCc1ccc(S(=O)(=O)O)cc1`, the AC50 in assay [1] is 159 µM (active); in [2] it was 155 µM (active); in assay [4], 157 µM (active); in assay [5], 156 µM (active); in assay [9] it was 159 µM (active); in assay [7] it was 99.5 µM (active). In [8], the AC50 was 168 µM (active). The compound was called inactive in assay [3] and in assay [6].
Turning to `CCCCCCCC(=O)OCCCCCC`, the result in [1], in assay [2], in assay [3], in [4], in assay [5] and in [6] was inactive. Besides, the call in assay [7] and in assay [8] was inactive.
Regarding `O=C(O)c1ccc(O)cc1`, the result in [1], in assay [2], in [3], in assay [4], in [5] and in assay [6] was inactive. Also, the outcome in assay [7] and in assay [8] was inactive.
As for `CC(=O)O[C@@H]1CC2CCC1(C)C2(C)C` (some centres not stated), the result in assay [1], in [2], in assay [3], in assay [4], in assay [5] and in assay [6] was inactive. Besides, the result in assay [9], in assay [7] and in assay [8] was inactive.
On to `CC(C)c1ccccc1O`, for which the result in assay [1], in assay [2], in [3], in [4], in assay [5] and in assay [6] was inactive. For the same compound, the compound was classed as inactive in [9], in assay [7] and in assay [8].
Turning to `OC[C@H]1O[C@@H]2O[C@H]3[C@H](O)[C@@H](O)[C@@H](O[C@H]4[C@H](O)[C@@H](O)[C@@H](O[C@H]5[C@H](O)[C@@H](O)[C@@H](O[C@H]6[C@H](O)[C@@H](O)[C@@H](O[C@H]7[C@H](O)[C@@H](O)[C@@H](O[C@H]8[C@H](O)[C@@H](O)[C@@H](O[C@H]9[C@H](O)[C@@H](O)[C@@H](O[C@H]1[C@H](O)[C@H]2O)O[C@@H]9CO)O[C@@H]8CO)O[C@@H]7CO)O[C@@H]6CO)O[C@@H]5CO)O[C@@H]4CO)O[C@@H]3CO`, the result in [1], in assay [2], in [3], in [4], in assay [5] and in assay [6] was inactive. In addition, the call in [9], in assay [7] and in [8] was inactive.
Turning to `Nc1ccc2cc(S(=O)(=O)O)cc(O)c2c1N=Nc1ccccc1C(F)(F)F`, the outcome in assay [1], in [2], in assay [3], in [4], in assay [5] and in [6] was inactive. Moreover, the call in [7] was inactive.
On to `CCc1ccc(O)c(OC)c1`, for which the outcome in [1], in assay [2], in [3], in assay [4], in [5] and in assay [6] was inactive. The result in [7] and in assay [8] was inactive.
As to `CCOc1ccc(NC(=O)CC(C)O)cc1` (configuration not stated), the outcome in assay [1], in [2], in assay [3], in assay [4], in assay [5] and in assay [6] was inactive. Moreover, the call in assay [7] and in assay [8] was inactive.
As to `CC(C)CCCCCCCCCCCCCCC(=O)O`, the outcome in [1], in assay [2], in assay [3], in assay [4], in assay [5] and in [6] was inactive. Further, the compound was called inactive in assay [7] and in assay [8].
As for `COC(C)(C)CCCC(C)CC=O` (configuration not stated), the result in assay [1], in [2], in [4], in assay [5], in assay [6] and in [9] was inactive. Also, the compound was called inactive in assay [7].
For the compound `Cc1ccc2c(c1)C(=O)OC2=O`, the result in assay [1], in assay [2], in assay [4], in assay [5], in [6] and in assay [9] was inactive. The result in assay [7] and in assay [8] was inactive.
`C=CCCC(=O)/C=C/C1C(C)=CCCC1(C)C` (configuration not stated): the AC50 in [1] is 160 µM (active). Moreover, the call in assay [2], in assay [4], in [5], in [6], in [9] and in assay [7] was inactive. Moreover, in [8], the outcome was inactive.
As for `CN1C(=O)c2ccccc2C1=O`, the outcome in assay [1], in assay [2], in assay [4], in assay [5], in assay [6] and in assay [9] was inactive. Further, the result in [7] and in assay [8] was inactive.
As for `CCOC(=O)CN`, the outcome in assay [1], in [2], in [4], in [5], in assay [6] and in assay [9] was inactive. Also, the compound was called inactive in [7] and in assay [8].

Source of the values: PubChem BioAssay (EPA / NIEHS).
